Screening data from PubChem BioAssay.
ERa SRC1 inh – ER-alpha (human) coactivator binding inhibition; P03372; TR-FRET ER-alpha LBD / SRC-1 peptide, estradiol-bound; 86,000 tested, 1.7% active; inhibition, % at 25.6 µM; in the data active = inhibition above about 50%;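 note: 0% = receptor plus peptide control and 100% = peptide only without receptor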
Candida biofilm – kills Candida albicans biofilms; 85,000 tested, 0.14% active; inhibition, % at 6 µM; C. albicans biofilm + clotrimazole, Alamar Blue;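 active = inhibition above 20%; inactive = inhibition below 20%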;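 note: preformed 24 hr biofilms exposed to compound for 48 hr; 0% = biofilm without compound and 100% = blank killed by clotrimazole plus chlorhexidine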
ERa SRC1 pot – enhances coactivator binding to human estrogen receptor alpha | TR-FRET ERalpha-LBD/SRC-Cy5 coactivator binding, 2 h; 100 = basal binding, no effect | 86,000 tested, 1.3% active | coactivator binding (% of control), % at 25.6 µM | AID 639; in the data active = activity above about 200%;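 note: binding measured in presence of low estradiol as agonist stimulus; 0% = peptide alone without receptor and 100% = receptor with peptide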
Smad3 FoxH1 inh – inhibitors of human Smad3 transcription factor binding; P84022; TR-FRET Smad3/Dy647-FoxH1 peptide binding, europium anti-His; inhibition, % at 25 µM; 88,000 tested, 0.29% active; AID 630;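 active = compounds that reduce the energy-transfer binding signal between the protein and its labelled peptide by more than half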;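 note: 0% = Smad3 plus labelled peptide maximal FRET and 100% = peptide-only background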
Target sequence (P84022 whole entry, looked up): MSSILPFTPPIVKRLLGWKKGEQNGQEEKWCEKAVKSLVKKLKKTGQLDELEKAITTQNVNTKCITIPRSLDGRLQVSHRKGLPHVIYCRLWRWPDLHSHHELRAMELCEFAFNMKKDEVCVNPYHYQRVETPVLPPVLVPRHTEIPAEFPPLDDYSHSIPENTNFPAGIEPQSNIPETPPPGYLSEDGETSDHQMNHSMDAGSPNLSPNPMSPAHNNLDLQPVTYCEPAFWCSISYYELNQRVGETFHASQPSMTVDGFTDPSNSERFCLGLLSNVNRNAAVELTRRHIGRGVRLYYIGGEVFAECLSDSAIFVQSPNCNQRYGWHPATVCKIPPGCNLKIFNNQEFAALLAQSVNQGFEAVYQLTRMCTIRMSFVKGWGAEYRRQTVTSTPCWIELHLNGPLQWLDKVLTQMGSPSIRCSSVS
ERb SRC1 inh – blocks coactivator binding to human estrogen receptor beta; Q92731; TR-FRET ER-beta LBD / SRC1-Cy5 peptide binding; receptor agonist-loaded with 1 µM estradiol; inhibition, % at 25.6 µM; 86,000 tested, 1.3% active; AID 633;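 active = compounds whose percent inhibition of the receptor-coactivator binding signal exceeds about 50% in the single-dose screen, limit read from the data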;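 note: 0% = receptor plus peptide wells without compound and 100% = peptide-only wells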
* = called active by the depositor; . = not tested or not shown; [ ] = another dose, or the depositor's remark. Sampled rows, rich in hits. Any-hit rate of the full collection: about 3.8%.

SMILES	ERa SRC1 inh	Candida biofilm	ERa SRC1 pot	Smad3 FoxH1 inh	ERb SRC1 inh
Cc1cc(C)nc(SCNC(=O)c2ccc(Cl)cc2)n1	3	4	114	0	-8
CC(C)CNc1nc2ncnc(N)c2[nH]1	.	.	.	16	.
CN1CCN(CCCBr)CC1	.	.	.	13	.
O=C(O)[C@@H]1[C@H](C(=O)O)[C@@H]2C(=O)C=C[C@H]1N2Cc1ccccc1	.	.	.	8	.
Cc1cc(NC(=O)c2cccc(C(=O)Nc3cc(C)on3)n2)no1	16	1	292*	35	11
CC(C)CCn1cnc2c([nH]c3cccc(Cl)c32)c1=O	15	3	596*[fluorescence artefact?]	5	17
O=C(SCc1cccc2ccccc12)c1ccc(Cl)cc1	.	.	.	-7	.
Cc1cc(-c2ccco2)c(C#N)c2nc3ccccc3n12	81*[fluorescence artefact?]	4	86	5	48
CCOC(=O)c1[nH]c(C)c(/C(O)=C2\C(=O)C(=O)N(CCN(C)C)C2c2cccc(OC)c2OC)c1C (centres undefined)	-2	7	599*[fluorescence artefact?]	12	-9
Cc1ccc(C)c(C(=O)Nc2c(C(N)=O)oc3ccccc23)c1	-1	5	111	11	90*[fluorescence artefact?]
CC1=C(CC[C@H](C)CO)O[C@@H]2C[C@@H]3[C@H]4CC[C@H]5C[C@@H](O)CC[C@]5(C)[C@@H]4CC(=O)[C@@]3(C)[C@H]12	.	.	.	99*	.
Cc1nnc2sc(-c3ccc(NC(=O)c4cccnc4)cc3)nn12	3	12	81	-8	-1
OCCCN=C1CCCCC1	.	.	.	11	.
Cc1ccc(CNc2nc(N)c([N+](=O)[O-])c(Nc3ccc(F)cc3)n2)cc1	12	10	110	-5	18
C(/C=C/c1ccccc1)=Nc1ccc2c(c1)Cc1ccccc1-2	.	.	.	-3	.
CSc1nc(SCC(=O)NCc2ccco2)c2c3c(sc2n1)CN(C)CC3	52*[fluorescence artefact?]	8	58	11	35
N=C(N)c1ccc(-c2ccc(-c3ccc(C(=N)N)cc3)o2)cc1	.	.	.	2	.
O=C(CSc1n[nH]c(-c2ccc(S(=O)(=O)N3CCCCC3)cc2)n1)Nc1nccs1	50*	-2	136	0	21
Cc1ccc(S(=O)(=O)O[C@@H]2[C@@H]3OC(C)(C)O[C@@H]3O[C@@H]2[C@@H]2COC(C)(C)O2)cc1	.	.	.	48	.
COc1ccc(CNC(=O)COC(=O)c2cc(-c3ccco3)nc3ccccc23)cc1	87*[fluorescence artefact?]	2	53	-2	77*
CCN(CC)c1ccc2cc(-c3nnc(-c4ccc(Br)cc4)o3)c(=O)oc2c1	33	3	210*	-8	33
Cc1ccc(-c2nc(NC(=O)CSc3nnc4scc(-c5ccccc5)n34)ns2)cc1	24	6	203*[fluorescence artefact?]	-8	-4
Cc1ccc(S(=O)(=O)C2(C(=O)N3CCCCCC3)CC2)cc1	-17	4	108	-5	80*[fluorescence artefact?]
CCn1c(SCC(=O)N2CCCc3ccccc32)nnc1-c1cccs1	-8	-2	93	3	-11
COC(=O)c1ccc(COc2ccc3c(C)c(C)c(=O)oc3c2C)o1	7	8	444*[fluorescence artefact?]	-44	13
SMILES	ERa SRC1 inh	Candida biofilm	ERa SRC1 pot	Smad3 FoxH1 inh	ERb SRC1 inh
O=C(O)CC(Cn1[nH]nnc1=S)c1ccccc1 (centres undefined)	-9	7	108	3	52*
CCOC(=O)Cn1cnc2sc3c(c2c1=O)CCC3	64*[fluorescence artefact?]	6	86	1	70*
O=C(c1cc2ccccc2oc1=O)N(Cc1ccco1)Cc1cccs1	-9	3	537*	-6	-6
C/C(=N\Nc1nc(C)cc(=O)[nH]1)C(=O)O	.	.	.	-10	.
Nc1nc(C(=O)O)c(N=Nc2ccccc2)c(=O)[nH]1	.	.	.	7	.
O=C1CCc2nc3sc4c(c3c(=O)n2N1)CCCC4	-8	2	119	9	3
COc1cccc(C2CC(c3ccccc3)Nc3ncnn32)c1 (centres undefined)	10	7	98	-10	6
CCSc1nc2c(cnn2-c2ccc(C)c(C)c2)c(=O)[nH]1	70*[fluorescence artefact?]	15	239*[fluorescence artefact?]	17	65*[fluorescence artefact?]
CC(N=Cc1cccc(O)c1O)c1ccccc1 (centres undefined)	17	6	84	5	58*[fluorescence artefact?]
CCN1CCN(CC(=O)Nc2cccc(C)c2C)C(=O)C1=O	-6	1	110	0	-14
CC(=O)c1cccc(NC(=O)CN2C(=O)NC3(CCCCCCC3)C2=O)c1	57*	0	69	10	31
CCc1cc2ccccc2nc1SCC(=O)Nc1cc(C)on1	0	8	134	8	3
Cc1cccc(Cl)c1NC[C@H](O)CN1CCN(C)CC1	.	.	.	0	.
Cc1ccc(S(=O)(=O)N2CCN(c3ccc(S(=O)(=O)N4CCOCC4)cn3)CC2)cc1	-15	3	346*[fluorescence artefact?]	3	31
COc1ccc(-n2c(SCC(=O)NC3CCCCC3)nc3ccsc3c2=O)cc1	19	4	214*[fluorescence artefact?]	13	41
CCOc1ccc(C2=CS/C(=C(\C#N)c3nnc4n3CCCCC4)N2CC)cc1	-34	2	97	11	-8
Cc1cc(C)c2nc(SCC(=O)Nc3ccccc3N3CCOCC3)c(C#N)cc2c1	21	6	353*[fluorescence artefact?]	7	33
CCOc1ccccc1NC(=O)CSc1ncnc2c1oc1ccccc12	31	5	274*[fluorescence artefact?]	5	41
NCCSCCc1ccccc1	.	.	.	4	.
O=C(O)CCNc1ncnc2nc[nH]c12	.	.	.	8	.
O=C(CSc1ncnc2c1oc1ccccc12)Nc1cccc(C(F)(F)F)c1	24	10	188	6	19
CC(C)(C)NC(=O)/C=N/O	3	5	102	-7	99*[fluorescence artefact?]
O=C(NCc1ccco1)c1nc2nc(-c3cccs3)cc(C(F)(F)F)n2n1	26	3	67	9	22
COc1cc(NCCC(=O)O)c2ncccc2c1	.	.	.	6	.
CCc1cccc(NC(=O)Cn2cc3c(n2)CCCC3)c1	-4	1	88	15	-4
SMILES	ERa SRC1 inh	Candida biofilm	ERa SRC1 pot	Smad3 FoxH1 inh	ERb SRC1 inh
O[C@@H](c1cc(-c2ccc(Cl)cc2)nc2ccccc12)[C@@H]1CCCCN1	.	.	.	12	.
CCn1cc(C(=O)NC2CCc3ccccc32)c(=O)c2ccc(C)nc21 (centres undefined)	-10	0	425*[fluorescence artefact?]	8	15
CCc1cccc(NC(=O)CN(c2ccc(OC)cc2)S(=O)(=O)c2c(C)n[nH]c2C)c1	4	10	97	4	-1
O=c1c2cc(N3CCOCC3)ccc2[nH]c(=S)n1Cc1ccco1	47	9	99	5	51*
C[N+](C)([O-])Cc1cc(-c2ccccc2)ccc1O	.	.	.	10	.
Clc1ccc(CSC2=NCCN2)cc1Cl	.	.	.	7	.
CN(CC(=O)O)Cc1oc(CO)cc(=O)c1O	.	.	.	15	.
COc1cc2c(=O)n(Cc3ccccc3)c(=O)n(CC(=O)NCc3ccco3)c2cc1OC	37	4	349*[fluorescence artefact?]	-140	4
COc1ccccc1N1CCN(Cc2cc(Br)c(O)c3ncccc23)CC1	50*[fluorescence artefact?]	1	86	7	29
N#Cc1c(C(F)(F)F)cc(-c2ccccc2)nc1SCc1nc(N)nc(N2CCOCC2)n1	62*	-7	362*[fluorescence artefact?]	3	49
CC(C)=C[C@H]1[C@H](COC(=O)c2ccccc2Cl)C1(C)C	.	.	.	-3	.
